Screens from PubChem BioAssay.
Compounds with a hit are over-represented: about 19% of the library has one in this group of screens.
BCR signal inh – inhibitors of chronic active B-cell receptor signaling | ABC-DLBCL IkBa-CBG/CBR reporter, luminescence ratio, 4 h | Potency, µM (top dose mostly 46.1 µM), inactives show top-dose activity change, negative = inhibition, most hits filed as inhibitors | actives 0.05% (n = 340,000); active = well fitted inhibition curve with a large enough effect in the signal ratio, with a control signal flat, not every such curve was filed as active; inconclusive = small, poorly fitted or top-dose-only effect, or effect the other way, or a change in a side signal; the % refers to the signal ratio;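 note: potency is the fitted concentration of half-maximal effect; plate controls were basal doxycycline-induced cells for no effect and cells given 10 µM MG132 for full effect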
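Cell line TMD8 (human ABC DLBCL), stably expressing tet-inducible CBG68-IkBa fusion and CBR; IMDM/0.5% FBS; cpd up to 46 uM; dox induction, 4 h, 37C/5% CO2; dual luminescence; green/red ratio; MG132 control.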
DT40 TDP1 CPT – DT40-hTDP1 cell growth loss with CPT. Potency, µM (series often up to 46.2 µM), inactives show at the highest dose activity change, negative = growth inhibition, hits mostly inhibitors. actives 12% (n = 420,000). AID 686979. chicken DT40 Tdp1-/-;hTDP1 cells + 20 nM CPT, ATP luminescence, 48 h; note: potency is the fitted concentration of half-maximal effect; % is set by controls: 0 for no effect and ±100 for the full control effect; nearly all actives have a fitted effect of over 55% in size
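Chicken DT40 Tdp1-/- cells stably complemented with human TDP1 were seeded at 400 cells/well in medium containing 20 nM camptothecin, exposed to pin-transferred compounds, and grown at 37 °C for at least 48 hr. Viability was read as ATP luminescence.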
TDP1 cell noCPT – qHTS for Inhibitors of human tyrosyl-DNA phosphodiesterase 1 (TDP1): qHTS in cells in absence of CPT | actives 15% (n = 420,000) | Potency, µM (highest dose often 46.2 µM), inactives show at the top dose activity change, negative = growth inhibition, hits mostly inhibitors | DT40 Tdp1-/- hTDP1 cells, no CPT, ATP luminescence, 48 h | AID 686978, 2013; note: potency is the fitted concentration of half-maximal effect; % is set by controls: 0 for no effect and ±100 for the full control effect; nearly all actives have a fitted effect of over 55% in size
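Growth of hTDP1-complemented DT40 Tdp1-knockout cells is measured by ATP luminescence after at least 48 hr compound exposure at 37 °C, with DMSO substituting for the 20 nM CPT used in the parallel screen.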
IL-1B inflam inh – inflammasome signaling inhibition, IL-1 beta readout | THP-1 LPS/ATP IL-1B secretion, AlphaLISA, 16 h; hits give low values | actives 4.7% (n = 360,000) | activity change, % at 57.5 µM; in the data active = activity change below about -50%; inconclusive = mostly about -30% to -49%; note: % is set by controls: 0 for no effect and ±100 for the full control effect
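THP-1 cells pretreated 1 hr with compounds (up to 57.5 uM final), then stimulated with LPS (250 ng/mL final) plus ATP (1.25 mM final); secreted IL-1B measured by AlphaLISA after 16 hr, decreased signal indicating inhibition.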
SW480 rerep – DNA re-replication induction in SW480 cells. SW480 DNA re-replication, Hoechst DNA content imaging, 48 h. Potency, µM (titrated, usually from 46.1 µM), for inactives: at the highest dose re-replication activation, actives largely listed as activators. actives 1.8% (n = 340,000). AID 624297; note: potency is the fitted concentration of half-maximal effect; % of control where 0% means no effect; nearly all actives have a fitted effect of over 55% in size
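Readout is total intensity of Hoechst-stained nuclei, excited at 405 nm and collected at 500-530 nm. Compound treatment lasted 48 hr at 37 C in 5% CO2 before staining.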
MCF10A rereplic – induces DNA re-replication in MCF 10a normal breast cells | MCF 10A DNA re-replication, Hoechst nuclear intensity, 48 h | Potency, µM (doses to about 46.1 µM), inactives show top-dose activity, positive = re-replication, actives largely listed as activators | actives 2.9% (n = 350,000) | AID 624296; note: potency is the fitted concentration of half-maximal effect; % of control where 0% means no effect; nearly all actives have a fitted effect of over 50% in size
An asterisk follows results filed as active; ? = inconclusive; / = no result shown; ! = repeats disagree; [ ] = dose if it differs, or a comment. Unless noted, calls come from the whole dose curve; as a rule, active = well fitted curve in the direction sought with a large enough effect; inconclusive = small, poorly fitted or top-dose-only effect, or another doubt; inactive = no such curve, though single readings can be large; an effect the other way counts as inactive or inconclusive.

SMILES	BCR signal inh	DT40 TDP1 CPT	TDP1 cell noCPT	IL-1B inflam inh	SW480 rerep	MCF10A rereplic
Brc1cc2c(cc1/C=N/Nc1nc3ccccc3s1)OCO2	?	15µM*	?	7	?	13µM*
CC1(C)O[C@@H]2C[C@H]3[C@@H]4C[C@H](F)C5=CC(=O)C=C[C@]5(C)[C@@]4(F)[C@@H](O)C[C@]3(C)[C@]2(C(=O)CO)O1	?	?	-10%	-54*	-4%	11%
S=C1SC2(CCCCCC2)NC2=C1CCCCC2	/	?	13µM*	14	/	/
Cn1cc(-c2ccccc2C(=O)O)c(=O)c2cc(Cl)ccc21	0%	-6%	-16%	-15	5%	-5%
Cc1ccc(NS(=O)(=O)c2ccc3c(c2)NC(=O)CCS3)c(Cl)c1	0%	?	-13%	71	-13%	-2%
CC1=C(C(=O)OCc2ccccc2)C(c2cccnc2)n2nnnc2N1 (stereo unspecified)	-3%	?	16µM*	34	-10%	15%
COc1ccc(-c2nn(CC(=O)NCc3ccccc3)c3c2cnc2ccc(F)cc23)cc1	/	-19%	3%	/	/	/
CCOc1cccc(CC(=O)N2CCc3c([nH]c4ccccc34)C2c2ccc(C)cc2)c1OCC (stereo unspecified)	/	?	18µM*	/	/	/
CCCCN(C(C)=O)c1c(CC)nc2ccc(C(=O)Nc3cccc(OCC(=O)N(C)C)c3)cn12	/	?	?	-16	/	/
CC(Oc1ccc(O)cc1)(P(=O)(O)O)P(=O)(O)O	/	25%	-9%	/	/	/
CCN(CC)C(=O)c1cccc(NC(=O)c2ccccc2OCc2c(C)noc2C)c1	6%	-29%	?	-5	-5%	-2%
O=C(Cn1ncc(Cl)c(Cl)c1=O)c1ccc2c(c1)OCCO2	?	16µM*	23µM*	-99*	?	2.9µM*
COCCNC(=O)c1ccc(CS(=O)(=O)c2ccc(OC)cc2)o1	-2%	-13%	-11%	30	-2%	3%
COc1ccccc1C/C(N)=N/OC(=O)c1ccco1	6%	21µM*	-2%	-8	1%	18%
Oc1ccc(N2CCN(c3ncnc4sc5c(c34)CCC5)CC2)cc1	-17%	23µM*	13µM*	-28	?	13µM*
CC1C(=O)N(Cc2cn(CCC3OCCCO3)nn2)CCS(=O)(=O)N1Cc1ccc(-c2ccc(Cl)c(Cl)c2)cc1 (stereo unspecified)	/	4.1µM*	3.7µM*	-20	/	/
CN(C(=O)CSc1nc2ccc(Cl)cc2[nH]1)C1CCS(=O)(=O)C1 (stereo unspecified)	6%	1%	-15%	-10	-7%	0%
CC1CC(=O)N(CC(=O)Nc2ccccc2F)c2ccccc2S1(=O)=O (stereo unspecified)	-6%	4%	27%	1	16%	-6%
CC1O[C@@H](O[C@H]2C(Oc3cc(O)c4c(c3)OC(c3ccc(O)cc3)CC4=O)OC(CO)C(O)C2O)C(O)C(O)C1O (stereo partly specified)	/	2%	-3%	/	/	/
CN1C(=O)/C(=C\c2ccccc2F)Sc2ccc(C(=O)NC3CCN(Cc4ccccc4)CC3)cc21	?	18µM*	23µM*	-14	21µM*	?
CC(=O)N1CCN(S(=O)(=O)c2cccc(C(=O)NCCC3=CCCCC3)c2)CC1	0%	2.9µM*	-19%	-6	?	?
Cc1ccc(C)n1-c1ccc(-c2ccnc(N)n2)cc1	-15%	-30%	?	-83*	?	?
CCOc1ccc(NC(=O)CSC2=Nc3ccccc3C3=NC(CC(=O)NCc4ccco4)C(=O)N23)cc1 (stereo unspecified)	?	15µM*	23µM*	/	/	/
O=S1(=O)CC(N2CC=CC2)CN1Cc1ccc(F)cc1 (stereo unspecified)	/	?	-10%	-9	/	/
FC(F)(F)c1cc(Cl)c2nc(-c3ccccc3)c(Cc3cccc(Cl)c3)n2c1	/	?	?	5	/	/
SMILES	BCR signal inh	DT40 TDP1 CPT	TDP1 cell noCPT	IL-1B inflam inh	SW480 rerep	MCF10A rereplic
CCN1CCN(S(=O)(=O)c2ccc(Cl)c(C(=O)NC(C)(C)C)c2)CC1	-1%	-18%	1%	-16	-9%	10%
COC(=O)c1cc(OC)c(OC)cc1NC(=O)CCc1ccc(C)o1	0%	?	?	1	-4%	0%
O=C(c1ccccn1)N(Cc1ccco1)C1(C(=O)Nc2ccc(Br)cc2)CCCCC1	/	16µM*	23µM*	-2	/	/
CCc1nc2ccc(C(=O)NCCOc3ccc(OC)cc3)cn2c1N(CCC(C)C)CCN(C)C	/	-89%	-78%	-64*	/	/
CCOc1ccc(NC(=O)C2CCCN(c3ccc(Sc4ccc(C)cc4)nn3)C2)cc1 (stereo unspecified)	/	-14%	-21%	/	/	/
Cc1cc(NC(=O)CSc2ncc(C(=O)Nc3ccccc3)c(=O)n2C)no1	-17%	-3%	1%	/	/	/
CC(NCC1(N2CCOCC2)CCCCC1)C(=O)N1CCc2ccccc21 (stereo unspecified)	?	-15%	?	-12	-3%	1%
O=C(c1ccc2c(c1)OCO2)C1CCCN(Cc2cc(F)ccc2-n2cccn2)C1 (stereo unspecified)	-5%	-1%	-15%	6	-3%	-2%
O=C(NC1CC(=O)N(c2ccc(F)cc2)C1)c1ccc(S(=O)(=O)N2CCCCC2)cc1 (stereo unspecified)	8%	?	?	/	/	/
CCC(C(=O)Nc1cc(C(F)(F)F)ccc1Cl)n1nc(C)c2sc3ccccc3c2c1=O (stereo unspecified)	/	23µM*	16µM*	/	/	/
CSCCC(NS(=O)(=O)c1ccccc1F)C(=O)NCCCn1nc(C)cc1C (stereo unspecified)	-25%	-12%	-13%	-3	-1%	2%
Cc1cc(C)nc(NS(=O)(=O)c2ccc(NC(=O)COc3ccc(Cl)cc3C)cc2)n1	/	?	18µM*	/	/	/
Nc1ncnc2c1nc(Br)n2C1CC(O)C(CO)O1 (stereo unspecified)	/	-3%	-7%	/	/	/
COC(=O)C1(Cc2ccc3c(c2)CCC3)Cc2ccc3c(c2C1=O)CCC3 (stereo unspecified)	/	21µM*	?	1	?	9.2µM*
COC(=O)c1cc2oc3ccccc3c2n1Cc1c(C)cc(C)cc1C	/	-3%	-2%	/	/	/
CCN(CC)S(=O)(=O)c1ccc(C(=O)NCCSc2c[nH]c3ccccc23)cc1	?	21µM*	?	3	1%	11%
COc1cccc(C2=C(C(C)=O)Sc3nncn3N2C(C)=O)c1	?	?	23µM*	/	/	/
NC(=O)c1ccc(NC(=O)COC(=O)CCN=C2NS(=O)(=O)c3ccccc32)cc1	1%	-1%	16%	0	-10%	-1%
Cc1ccc(NC(=O)CCNC(=O)N2CC(=O)Nc3ccccc32)cc1Cl	/	-21%	1%	27	/	/
Cc1ccc(C(=O)C2CCN(C(=S)NCC3CCCO3)CC2)cc1 (stereo unspecified)	?	15µM*	10µM*	-11	-4%	12%
